The source of these data is PMC11062922 (Nature Chemical Biology, 2023).

Common to all, as to design: species or system human, MV4-11 + K-562 + COLO205 + SK-N-BE2 + OVCAR-8
In one experiment the test system is DYRK1A. The settings on record: read-out: apparent Kd, compound concentrations: 100 nM and 1000 nM (sheet 'Samples'), n = 1.
Another experiment has as its system PIP4K2C. To be noted: read-out: apparent Kd, compound concentrations: 100 nM and 1000 nM (sheet 'Samples'), n = 1.
Another experiment deals with PLK4. The settings on record: read-out: apparent Kd, n = 1.
A further experiment has as its system PRKCD. To be noted: read-out: apparent Kd, n = 1.
In the next experiment the test system is PRKD2. To be noted: read-out: apparent Kd, n = 1.
The subject of the next experiment is RPS6KA6. The settings on record: read-out: apparent Kd, n = 1.
In another experiment the test system is FLT3. The settings on record: read-out: apparent Kd, n = 1.
The next experiment has as its system FER. The settings on record: read-out: apparent Kd; compound concentrations: 100 nM and 1000 nM (sheet 'Samples'), CATDS: 8.2739447120601401E-3; n = 1.
In the next experiment the test system is LATS1. To be noted: read-out: apparent Kd, n = 1.
Another experiment has as its system MARK4. The settings on record: read-out: apparent Kd, n = 1.
Another experiment has as its system MYLK3. The settings on record: read-out: apparent Kd, n = 1.
The next experiment deals with PRKAA1. The settings on record: read-out: apparent Kd, n = 1.
For a further experiment, the system named is PRKCQ. The settings on record: read-out: apparent Kd, n = 1.
A further experiment has as its system PRKD3. To be noted: read-out: apparent Kd, n = 1.
The test system of a further experiment is PTK2B. The settings on record: read-out: apparent Kd, n = 1.
A further experiment relates to PTK2. The settings on record: read-out: apparent Kd, compound concentrations: 100 nM and 1000 nM (sheet 'Samples'), n = 1.
For a further experiment, the system named is STK10. To be noted: read-out: apparent Kd, n = 1.
A further experiment relates to CDK7. To be noted: read-out: apparent Kd; compound concentrations: 100 nM and 1000 nM (sheet 'Samples'), CATDS: 1.0726954600141701E-2; n = 1.
In the next experiment the test system is CDKL5. To be noted: read-out: apparent Kd, compound concentrations: 100 nM and 1000 nM (sheet 'Samples'), n = 1.
For the next experiment, the system named is ERCC2. To be noted: read-out: apparent Kd; compound concentrations: 100 nM and 1000 nM (sheet 'Samples'), CATDS: 1.0235233347988201E-2; n = 1.
The mark [1] stands for this setting: compound concentrations:100 nM and 1000 nM (sheet 'Samples').

Where two headings read alike, the source gives them in different places.

As for `CCn1c(-c2cccnc2O)nc2cnccc21` [SB-736715], the potency estimated from few doses was 2220 nM with DYRK1A (CATDS: 1.19408465116969E-2); 761 nM in the experiment on PIP4K2C (CATDS: 1.9889508399788002E-2); 1120 nM in the experiment on PLK4 (compound concentrations: 100 nM and 1000 nM (sheet 'Samples'), CATDS: 1.6109346407018599E-2); 2390 nM with PRKCD (compound concentrations: 100 nM and 1000 nM (sheet 'Samples'), CATDS: 1.16308056787147E-2); 1700 nM in the experiment with PRKD2 (compound concentrations: 100 nM and 1000 nM (sheet 'Samples'), CATDS: 1.32694977387129E-2); 1030 nM with RPS6KA6 (compound concentrations: 100 nM and 1000 nM (sheet 'Samples'), CATDS: 1.6792269740451799E-2).
On to `O=C1N=C(NCCCc2ccccc2)S/C1=C\c1ccc2ncccc2c1` [RO4493941-000], for which the potency estimated from few doses in the experiment with DYRK1A (CATDS: 6.8092992761352805E-2) is 1090 nM; in the experiment on FLT3 (compound concentrations: 100 nM and 1000 nM (sheet 'Samples'), CATDS: 7.0899563785954994E-2), 945 nM.
In the case of `O=C(O)C(F)(F)F.O=C(O)C(F)(F)F.O=c1[nH]ccc2nc(N[C@@H]3CCCNC3)nc(Nc3ccc(S(=O)(=O)N4CCOCC4)cc3)c12.O=c1[nH]ccc2nc(N[C@@H]3CCCNC3)nc(Nc3ccc(S(=O)(=O)N4CCOCC4)cc3)c12` [GSK2177277A], the potency estimated from few doses in the experiment on FER was 507 nM; with FLT3 (compound concentrations: 100 nM and 1000 nM (sheet 'Samples'), CATDS: 9.0751024069003396E-3) it was 370 nM; with LATS1 (compound concentrations: 100 nM and 1000 nM (sheet 'Samples'), CATDS: 1.48300039917603E-2), 99 nM; in the experiment on MARK4 (compound concentrations: 100 nM and 1000 nM (sheet 'Samples'), CATDS: 1.7623267984443299E-2) it was 68 nM; with MYLK3 (compound concentrations: 100 nM and 1000 nM (sheet 'Samples'), CATDS: 7.6821350503620796E-3), 670 nM; in the experiment on PIP4K2C (CATDS: 6.0874593504341903E-3), 2140 nM. Moreover, the potency estimated from few doses is 337 nM with PLK4 (compound concentrations: 100 nM and 1000 nM (sheet 'Samples'), CATDS: 9.3439650172966598E-3); 345 nM in the experiment with PRKAA1 (compound concentrations: 100 nM and 1000 nM (sheet 'Samples'), CATDS: 9.2771532951669705E-3); 219 nM in the experiment on PRKCD (compound concentrations: 100 nM and 1000 nM (sheet 'Samples'), CATDS: 1.08121865447726E-2); 1710 nM in the experiment with PRKCQ (compound concentrations: 100 nM and 1000 nM (sheet 'Samples'), CATDS: 6.3096913927369299E-3); 112 nM in the experiment on PRKD2 (compound concentrations: 100 nM and 1000 nM (sheet 'Samples'), CATDS: 1.40829388038229E-2); 65.9 nM in the experiment on PRKD3 (compound concentrations: 100 nM and 1000 nM (sheet 'Samples'), CATDS: 1.7898299297347601E-2). Further, the potency estimated from few doses in the experiment on PTK2B (compound concentrations: 100 nM and 1000 nM (sheet 'Samples'), CATDS: 2.4807788404782798E-2) was 35.2 nM; with PTK2 (CATDS: 7.5985318000446602E-3), 700 nM; with RPS6KA6 (compound concentrations: 100 nM and 1000 nM (sheet 'Samples'), CATDS: 8.3254992837084908E-3) it was 496 nM; in the experiment on STK10 (compound concentrations: 100 nM and 1000 nM (sheet 'Samples'), CATDS: 9.0871108796095092E-3), 369 nM.
For `COc1cc[nH]c1/C=C1\C(=O)Nc2ccc(F)c(C#CC3(O)CCNCC3)c21.Cl` [RO0282986-001], the potency estimated from few doses in the experiment with CDK7 is 1020 nM; in the experiment with CDKL5 (CATDS: 0.34989836845243499), 2.99 nM; in the experiment with ERCC2 it was 1210 nM; in the experiment on FLT3 (compound concentrations: 100 nM and 1000 nM (sheet 'Samples'), CATDS: 4.9574860121956603E-2) it was 43.6 nM; in the experiment with LATS1 (compound concentrations: 100 nM and 1000 nM (sheet 'Samples'), CATDS: 3.7276023026690398E-2) it was 68.4 nM; in the experiment with MARK4 (compound concentrations: 100 nM and 1000 nM (sheet 'Samples'), CATDS: 1.45077611109678E-2), 429 nM. The potency estimated from few doses is 368 nM in the experiment with MYLK3 (compound concentrations: 100 nM and 1000 nM (sheet 'Samples'), CATDS: 1.54633184822493E-2); 741 nM in the experiment on PRKAA1 (compound concentrations: 100 nM and 1000 nM (sheet 'Samples'), CATDS: 1.18517634082691E-2); 680 nM in the experiment on PRKCD (compound concentrations: 100 nM and 1000 nM (sheet 'Samples'), CATDS: 1.2203659987841E-2); 129 nM in the experiment with PRKD2 (compound concentrations: 100 nM and 1000 nM (sheet 'Samples'), CATDS: 2.5801010504162801E-2); 71.4 nM in the experiment on PRKD3 (compound concentrations: 100 nM and 1000 nM (sheet 'Samples'), CATDS: 3.6312689079161402E-2); 590 nM in the experiment with RPS6KA6 (compound concentrations: 100 nM and 1000 nM (sheet 'Samples'), CATDS: 1.2829138267775601E-2).
For the compound `Cc1cc(-c2ccnc(Nc3cccc(C#N)c3)n2)cc(C)c1O` [GSK1440913A], the potency estimated from few doses with PIP4K2C (CATDS: 0.18719100340522599) was 168 nM.
For `CC(C)Oc1ccc2c(-c3ccnc(Nc4ccc(N5CCN(C)CC5)cc4)n3)cnn2n1` [GW696155X], the potency estimated from few doses was 479 nM in the experiment with FLT3 (setting [1]); 1500 nM in the experiment on LATS1 (setting [1]); 1800 nM in the experiment with MARK4 (setting [1]); 506 nM with PLK4 (setting [1]); 482 nM with PRKD2 (setting [1]); 1110 nM in the experiment on PRKD3 (setting [1]).
Consider `Cl.Cl.NC(CNC(=O)c1cc(Br)c(-c2ccnc3[nH]ccc23)s1)c1ccccc1.NC(CNC(=O)c1cc(Br)c(-c2ccnc3[nH]ccc23)s1)c1ccccc1` (centres unmarked) [GSK1322949A], for which the values for the potency estimated from few doses in the experiment with CDKL5 (CATDS: 2.6362691965297801E-2), in the experiment with DYRK1A (CATDS: 2.3831773073254899E-2) and in the experiment with PTK2 (CATDS: 3.2827232082793402E-2) were 1670 nM, 2230 nM and 993 nM, respectively.
As for `CCn1c(-c2nonc2N)nc2c(C#CC(C)(C)O)nc(O[C@@H](CN)c3ccccc3)cc21.O=C(O)C(F)(F)F` [GSK1007102B], the potency estimated from few doses in the experiment with LATS1 (setting [1]) is 23.2 nM; with MARK4 (setting [1]) it was 768 nM; with PRKAA1 (setting [1]), 917 nM; in the experiment with PRKCD (setting [1]), 173 nM; in the experiment on PRKCQ (setting [1]) it was 71.9 nM.
As for `CC(C)Nc1cc(-c2ccc3c(N)n[nH]c3c2)nc(N)n1` [GSK2221681A], the potency estimated from few doses with MYLK3 (setting [1]) is 1410 nM.
In the case of `O=C(O)C(F)(F)F.O=c1[nH]ccc2nc(N[C@@H]3CCNC3)nc(Nc3cc(Cl)cc(Cl)c3)c12` [GSK2188764A], the potency estimated from few doses was 122 nM in the experiment with MARK4 (setting [1]); 184 nM with MYLK3 (setting [1]); 799 nM with PRKAA1 (setting [1]); 222 nM with PRKCD (setting [1]); 2080 nM with PRKCQ (setting [1]); 1300 nM in the experiment with PRKD2 (setting [1]). Further, the potency estimated from few doses with PRKD3 (setting [1]) was 1470 nM; with PTK2B (setting [1]) it was 46.7 nM; in the experiment with RPS6KA6 (setting [1]), 618 nM; in the experiment on STK10 (setting [1]), 992 nM.
